Sampled rows, rich in hits. Any-hit rate of the full collection: about 6.7%.
Pf Dd2 inh = P. falciparum Dd2 growth inhibitors, primary screen, SYBR Green fluorescence, single dose replicates; 94,000 tested, 2.3% active; 72 h; hits give low values; activity change, % at 10 µM; in the data active means activity change below about -80%; inconclusive means no clear call, values can overlap the other calls
T cruzi growth-1 = T. cruzi intracellular proliferation inhibitors, primary screen, cell-based, beta-gal Tulahuen parasites, NIH3T3 host, luminescence. T. cruzi beta-gal in NIH3T3, GalScreen luminescence, 90 h. inhibition, % at 8.34 µM. 77,000 tested, 5.9% active. AID 624255, 2012;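 active means mean inhibition above about 93%, with at least 55% of replicates each passing it, limit read from the data, passing the limit was not always enough; inconclusive means only one of those two conditions holds; inactive means neither condition holds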
C diff growth = C. difficile growth inhibitors, primary screen, HTS | AID 1259249, 2017 | Clostridium difficile clinical isolate growth, OD600, 24 h; hits give low values | growth activity, negative = inhibition, % at 16 µg/mL (by protocol) | 86,000 tested, 0.25% active;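 active means mean growth activity at or below -80% and every replicate also at or below -80%; inconclusive means mean at or below -80% but some replicate above -80%; inactive means mean growth activity above -80%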;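 further: 0% = DMSO wells and -100% = levofloxacin 16 µg/mL wells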
T cruzi growth-2 = T. cruzi intracellular proliferation inhibitors, confirmation, cell-based, NIH3T3 host, beta-gal parasite, luminescence, cherry-pick; shares compounds with T cruzi growth-1; T. cruzi beta-gal in NIH3T3, GalScreen luminescence, 90 h; inhibition, % at 8.35 µM; 5,600 tested, 72% active; AID 651739, 2012;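 active means mean replicate inhibition above about 95% and at least 55% of replicates individually reaching it, limit read from the data; inconclusive means only one of the two criteria is met; inactive means neither criterion is met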
T cruzi growth-3 = inhibitors of intracellular T. cruzi replication, confirmation, NIH3T3 host cells, beta-gal parasites, cherry-pick, set 2 | shares compounds with T cruzi growth-1 | T. cruzi beta-gal in NIH3T3, GalScreen luminescence, 90 h | inhibition, % at 2.09 µM | 5,600 tested, 21% active | AID 651740, 2012;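 active means mean inhibition above about 95%, with at least 55% of replicates also reaching it, limit read from the data; inconclusive means meets just one of the two conditions; inactive means meets neither condition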;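 further: plate controls were neutral control median for no effect and positive control median for full effect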
NIH3T3 tox = cytotoxicity in mouse NIH/3T3 fibroblasts, confirmation, cytotoxicity control for T. cruzi proliferation inhibitor project, cell-based, cherry-pick, single point; cytotoxicity (signal decrease), % at 8.35 µM; NIH/3T3 viability, CellTiter-Glo ATP luminescence, 90 h; shares compounds with T cruzi growth-1; 5,600 tested, 14% active;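 active means mean signal decrease across replicates above about 35% based on untreated-well scatter, with enough replicates individually passing, limit read from the data; inconclusive means no rule stated though some were filed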;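 further: 0% = median of neutral control wells and 100% = median of positive control wells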
NIH3T3 tox 2 = NIH/3T3 fibroblast cytotoxicity, confirmation, cytotoxicity control, cell-based, cherry-pick, single point, set 2; shares compounds with T cruzi growth-1; NIH/3T3 viability, CellTiter-Glo ATP luminescence, 90 h; inhibition, % at 24.9 µM; 5,600 tested, 56% active; AID 651744, 2012;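 active means mean loss of cell viability signal at or above a set limit, and enough replicates individually reaching it; inconclusive means meets only the mean limit or only the replicate share; inactive means meets neither condition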;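 further: 0% = median of neutral control wells and 100% = median of positive control wells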
Numbers without * were called inactive; ? = inconclusive; . = no result shown.

SMILES	Pf Dd2 inh	T cruzi growth-1	C diff growth	T cruzi growth-2	T cruzi growth-3	NIH3T3 tox	NIH3T3 tox 2
CCCNC(=O)[C@@H]1[C@@H](CO)[C@@H]2Cn3c(ccc(-c4cccc(OC)c4)c3=O)[C@H]1N2CCC	5.1	100.2*	3.9	51.7	10.9	7.0	14.2
Cc1noc(C)c1NC(=O)Nc1ccc2c(c1)C(=O)N(C)[C@H]1CC[C@H](CC(=O)N[C@@H]3CCN(Cc4ccccc4)C3)O[C@@H]1CO2	5.1	31.2	-15.0	.	.	.	.
COc1cccc(C(=O)Nc2ccc3c(c2)C(=O)N(C)[C@H]2CC[C@H](CC(=O)NCC(F)(F)F)O[C@@H]2CO3)c1	2.2	-63.0	-4.9	.	.	.	.
COC(=O)[C@@H]1[C@@H](CO)[C@@H]2Cn3c(ccc(-c4ccc(F)cc4)c3=O)[C@@H]2N1C(=O)C1CCC1	.	114.2*	-0.4	-15.9	-13.7	-4.7	6.4
C[C@H](CO)N1C[C@H](C)[C@H](CN(C)C(=O)NC2CCCC2)Oc2cc(/C=C/c3ccccc3)ccc2S1(=O)=O	-66.2	94.2	2.6	.	.	.	.
C[C@H](CO)N1C[C@H](C)[C@H](CN(C)S(=O)(=O)c2ccc(F)cc2)Oc2cc(C3=CCCC3)ccc2S1(=O)=O	-30.3	117.8*	14.3	107.7*	77.7	37.0*	24.0*
COc1cccc(NC(=O)N(C)C[C@@H]2Oc3cc(C#Cc4ccncc4)ccc3S(=O)(=O)N([C@@H](C)CO)C[C@H]2C)c1	-56.3	-41.8	1.1	.	.	.	.
Cc1ccc(S(=O)(=O)N(C)C[C@H]2Oc3cc(C#Cc4ccccc4)ccc3S(=O)(=O)N([C@@H](C)CO)C[C@@H]2C)cc1	-77.3	.	1.9	.	.	.	.
C/C=C/c1cnc2c(c1)C(=O)N([C@H](C)CO)C[C@H](C)[C@@H](CN(C)C(=O)c1cnccn1)O2	36.8	.	0.2	.	.	.	.
C[C@@H]1CN([C@@H](C)CO)S(=O)(=O)c2ccc(-c3cccc(F)c3)cc2O[C@H]1CN(C)C	.	-34.0	0.1	.	.	.	.
N#C[C@@H]1[C@@H](c2ccc(C#Cc3cccc(F)c3)cc2)[C@H](CO)N1C(=O)C1CCC1	-35.8	99.2*	14.8	104.0*	105.2*	14.2	-2.6
O=C(C1CC1)N1CC[C@@H]2[C@H](CO)Nc3ccc(-c4ccc(F)cc4)cc3[C@@H]21	-0.3	42.4	-12.6	.	.	.	.
C[C@H]1CCCCO[C@H](CN(C)C(=O)Nc2ccc(F)cc2)[C@@H](C)CN([C@@H](C)CO)C(=O)c2cc(NC(=O)Nc3ccccc3)ccc2O1	-51.0	?	0.2	108.4*	87.6	15.0	11.4
O=C(CC1CC1)N1CC(=O)N2[C@H](CO)[C@@H](c3ccc(/C=C/c4ccccc4)cc3)[C@H]2C1	-9.1	.	3.3	.	.	.	.
C[C@@H]1CCCCO[C@H](CN(C)Cc2ccc(C(F)(F)F)cc2)[C@@H](C)CN([C@@H](C)CO)C(=O)c2cc(NC(=O)C3CCCCC3)ccc2O1	-84.6*	?	6.6	95.0*	107.6*	-1.7	26.8*
CO[C@H](CN(C)C(=O)Nc1ccc(Cl)cc1)[C@@H](C)CN(Cc1ccccc1Cl)[C@H](C)CO	-44.4	102.4*	.	106.3*	77.6	22.8	77.3*
COc1ccc(S(=O)(=O)Nc2ccc3c(c2)C(=O)N([C@H](C)CO)C[C@@H](C)[C@H](CN(C)C(=O)Nc2ccccc2)OCCCC[C@@H](C)O3)cc1	-35.9	67.3	2.4	.	.	.	.
O=C(N[C@H]1CC[C@H](CCNS(=O)(=O)c2ccc(F)cc2)O[C@H]1CO)c1cnccn1	6.8	-44.6	-2.9	.	.	.	.
COc1ccc2c3c(n(C)c2c1)[C@@H](CO)N(Cc1ccc(F)cc1)CC31CCN(CC2CCOCC2)CC1	-48.6	.	4.5	.	.	.	.
Cc1ccc(S(=O)(=O)Nc2ccc3c(c2)C(=O)N([C@@H](C)CO)C[C@H](C)[C@H](CN(C)Cc2ccccc2)OCCCC[C@H](C)O3)cc1	-55.3	39.4	2.2	.	.	.	.
CN(C)C(=O)c1cccc(-c2ccc3c(c2)[C@H]2[C@H](CCN2S(=O)(=O)c2ccccc2)[C@@H](CO)N3)c1	-18.5	99.7*	3.1	96.2*	80.8	9.6	16.7
C/C=C/c1ccc([C@@H]2[C@@H](CN(CC)C(=O)CC)N(C(=O)C3CCC3)[C@H]2CO)cc1	-30.2	-23.1	-5.7	.	.	.	.
C[C@@H]1CN([C@H](C)CO)S(=O)(=O)c2ccc(Br)cc2O[C@H]1CN(C)C(=O)Nc1cccc(F)c1	-2.5	-22.5	-6.9	.	.	.	.
COCC(=O)N1CC(=O)N2[C@H](CO)[C@@H](c3ccc(-c4cccnc4)cc3)[C@H]2C1	40.6	.	0.7	.	.	.	.
C[C@@H]1CN([C@H](C)CO)C(=O)c2cc(NC(=O)Nc3ccc(F)cc3)ccc2O[C@@H](C)CCCCO[C@H]1CN(C)Cc1ccc2c(c1)OCO2	-71.1	87.3	20.5	.	.	.	.
SMILES	Pf Dd2 inh	T cruzi growth-1	C diff growth	T cruzi growth-2	T cruzi growth-3	NIH3T3 tox	NIH3T3 tox 2
N#Cc1ccc(-c2ccc3c(c2)[C@@H]2[C@@H](CCN2C(=O)c2ccccc2F)[C@@H](CO)N3)cc1	8.2	102.4*	-1.6	102.7*	81.8	21.4	49.5*
CO[C@H]1CN(C)C(=O)c2ccc(NS(C)(=O)=O)cc2OC[C@H](C)N(C(=O)C2CCOCC2)C[C@@H]1C	6.3	25.3	.	.	.	.	.
CC(C)NC(=O)N1CC2(C1)[C@H](c1ccccc1)[C@H](CO)N2Cc1cccnc1	27.8	.	6.4	.	.	.	.
C[C@H]1CCCCO[C@@H](CN(C)Cc2ccncc2)[C@@H](C)CN([C@@H](C)CO)C(=O)c2cc(NS(=O)(=O)c3cccs3)ccc2O1	-41.1	31.6	0.3	.	.	.	.
COc1ccc(S(=O)(=O)N(C)C[C@@H]2Oc3ccc(NC(=O)Cc4cn(C)c5ccccc45)cc3CC(=O)N([C@@H](C)CO)C[C@H]2C)cc1	-28.2	50.6	2.3	.	.	.	.
O=C(Nc1ccc(F)cc1)N1CCCCN2[C@H](C1)[C@H](c1ccc(-c3ccccc3F)cc1)[C@@H]2CO	20.3	?	26.4	108.8*	50.6	31.9	65.2*
CC1C=NC(S(=O)(=O)N2CC[C@@H]3[C@H](CO)N(C)c4ccc(-c5ccc(F)cc5)cc4[C@@H]32)=N1 (some centres undefined)	-10.3	70.7	-13.1	.	.	.	.
CCC(=O)N(C)C[C@@H]1Oc2cc(C#CC3CC3)ccc2S(=O)(=O)N([C@H](C)CO)C[C@H]1C	-9.0	43.2	.	.	.	.	.
O=S(=O)(c1ccc(F)cc1)N1CCCCN2[C@H](CO)[C@H](c3ccc(C#CC4CC4)cc3)[C@@H]2C1	-9.6	100.2	11.8	.	.	.	.
COC(=O)N(C)C[C@H]1OCc2ccccc2-c2c(n(C)c3ccccc23)C(=O)N([C@@H](C)CO)C[C@H]1C	-14.4	-15.8	.	.	.	.	.
COCC#Cc1cnc2c(c1)C(=O)N([C@H](C)CO)C[C@@H](C)[C@H](CN(C)C(=O)Nc1cccc(F)c1)O2	-8.3	-10.7	0.3	.	.	.	.
CCN1[C@@H]2c3ccc(C4=CCCCC4)c(=O)n3C[C@@H]2[C@@H](CO)[C@@H]1C(=O)NCc1cccc(OC)c1	-7.7	61.5	3.3	.	.	.	.
